In the library only some 11% were active in any assay of this set; here they are far more common.
Pf growth 48h: inhibits P. falciparum growth in the first generation, 48 h; Potency, µM (highest dose often 28.7 µM), without a hit: at the top dose activity change, negative = inhibition, most hits filed as inhibitors; 310,000 tested, 5.9% active; P. falciparum luciferase growth in erythrocytes, 48 h; note: % is set by controls: 0 for no effect and ±100 for the full control effect
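A one-generation exposure of luciferase-tagged malaria parasites in RPMI 1640/Albumax erythrocyte culture, 37 C and 5% CO2. Inhibition is inferred from decreased luminescence after adding detection reagent.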
VACV mCherry inh: vaccinia inhibition (mCherry reporter). Potency, µM (top dose mostly 36.5 µM), for the others: at the top dose activity change, negative = inhibition, hits mostly inhibitors. AID 720579. Vaccinia virus mCherry reporter infection, fluorescence. 310,000 tested, 0.63% active; calls by dose curve; tested in A549 cells; note: % is set by controls: 0 for no effect and ±100 for the full control effect; nearly all actives have a fitted effect of over 35% in size
NS1 inh: blocks influenza NS1 protein function; Potency, µM (series often up to 46.1 µM), for inactives: at the top dose activity, positive = more growth; AID 2326; 270,000 tested, 0.4% active; calls by dose curve; note: actives are rising curves; nearly all actives have a fitted effect of over 50% in size
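A cell-based growth assay was used: compounds that relieve NS1-induced slow growth of budding yeast raise OD600. Assay medium was yeast nitrogen base with ammonium sulphate and -URA supplement, pH 6.0, with 2% galactose.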
HCV inh: HCV inhibition | Huh7.5.1 HCVcc-Cre infection, luciferase reporter, 44 h | Potency, µM (highest dose often 41.8 µM), for the others: at the top dose activity change, negative = inhibition, usual class: inhibitors | 340,000 tested, 3.4% active | AID 651820; note: % is set by controls: 0 for no effect and ±100 for the full control effect
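Seed cells (1,000/well) for 4 h; treat with compound and infect with HCVcc-Cre, moi about 0.5. Incubate 44 h, then detect luciferase activity.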
Pf growth 96h: P. falciparum growth inhibition at 96 hour, primary screen for plastid delayed-death inhibitors. 320,000 tested, 6.9% active. P. falciparum luciferase reporter growth, 96 h. AID 504834. Potency, µM (doses to about 28.7 µM), for inactives: at the highest dose activity change, negative = inhibition, hits mostly inhibitors; note: % is set by controls: 0 for no effect and ±100 for the full control effect
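P. falciparum expressing integrated firefly luciferase grown in erythrocytes (2% hematocrit, 0.05% parasitemia final) with compounds for 96 hours at 37 C, 5% CO2. Growth inhibition read as loss of luminescence after adding luciferase detection reagent.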
VACV Venus inh: vaccinia inhibition (Venus reporter) | 330,000 tested, 0.46% active | Vaccinia virus Venus reporter expression, fluorescence | Potency, µM (titrated, usually from 36.5 µM), for inactives: at the highest dose activity change, negative = inhibition, actives largely listed as inhibitors | AID 720580; calls by dose curve; tested in A549 cells; note: % is set by controls: 0 for no effect and ±100 for the full control effect; nearly all actives have a fitted effect of over 30% in size
Numbers without * were called inactive; i = inactive; ? = inconclusive; nt = no result given; [ ] = remark or other dose. Unless noted, calls come from the whole dose curve; as a rule, active = well fitted inhibition curve with a large enough effect; inconclusive = small, poorly fitted or top-dose-only effect, or another doubt; inactive = no such curve, though single readings can be large or run the other way. Potency is the fitted concentration of half-maximal effect.

SMILES | Pf growth 48h | VACV mCherry inh | NS1 inh | HCV inh | Pf growth 96h | VACV Venus inh
COc1ccc(N(C)C(=O)C2CCN(S(=O)(=O)c3cccc4nonc34)CC2)c(OC)c1 | ? | -20% | -5% | -21% | 9.3µM* | -4%
O=C(Nc1ccccc1F)c1ccc(CN2CCc3ccccc3C2)cc1 | 5% | nt | -14% | 11µM* | -3% | nt
O=C(CSCc1nc2cccnc2n1C1CCCCC1)NCc1cccc(Cl)c1 | nt | -13% | nt | nt | nt | -12%
Cn1c(=O)oc2cc(S(=O)(=O)CCC(=O)N3CCN(c4cccc(Cl)c4)CC3)ccc21 | nt | -21% | nt | nt | nt | -4%
COc1ccc(-c2noc(Cc3ccccc3OC)n2)cc1 | 13% | i | -32% | ? | 13µM* | -14%
COc1ccc(NC(=O)CSc2nc(C3CC3)nc3ccccc23)c(OC)c1 | ? | ? | -14% | ? | 33% | -24%
C/C(=N\NC(=O)Cc1cc(=O)[nH][nH]1)c1cccc([N+](=O)[O-])c1 | -5% | nt | 27% | 15% | 31% | nt
COc1ccccc1C(=O)Nc1ccc2nc(SCC(=O)N(C)C)sc2c1 | ? | ? | -14% | -5% | 12µM* | -19%
CCCn1c(N)c(C(=O)CSc2nc(N)cc(=O)[nH]2)c(=O)n(C)c1=O | ? | nt | nt | 2% | 4.7µM* | nt
COC(=O)c1ccc(CN2CCCC(CNC(=O)Cc3ccc(OC)cc3)C2)cc1 (stereo not given) | 21% | nt | 13% | 6% | ? | nt
O=C(COC(=O)Cc1ccc(Br)cc1)NCc1cccs1 | nt | -21% | nt | 15% | nt | -7%
Cc1nn(-c2ccc(F)cc2)c(C)c1/C=C/C(=O)N1CCNC(=O)C1 | 0% | -8% | nt | 5% | ? | 3%
O=C1C=C(c2ccc3[nH]ccc3c2)C[C@@H](c2ccc(F)cc2)C1 | ? | -10% | nt | ? | ? | -22%
Cc1ccc(C(=O)NN(CCC(=O)NC(C)(C)C)C2=NS(=O)(=O)c3ccccc32)cc1 | -9% | -13% | -12% | 17% | 5.9µM* | -5%
COc1ccc(N2C(=O)CC(c3ccc(OC(C)C)cc3)C2=O)cc1 (stereo not given) | nt | -2% | 3% | 5% | 7.4µM* | -8%
CC1CCN(c2ccc(NC(=O)c3cccnc3Cl)cc2)CC1 | 21% | -17% | ? | -17% | 10µM* | -8%
O=c1c2ccccc2c(-c2cccc(C(F)(F)F)c2)nn1-c1ccccc1 | ? | -12% | 5% | 8% | 9.3µM* | -13%
COc1cc(NC(=O)Cn2cnc3c(nc4n3CCCCC4)c2=O)cc(OC)c1OC | 21% | -11% | -5% | 17% | 7% | -4%
COc1ccc(C2c3ccc4ccccc4c3Oc3ncn(CCCO)c(=N)c32)cc1 (stereo not given) | 5.2µM* | -19% | ? | -25% | ? | ?
Cc1ccccc1NC(=S)NCCSc1ccc(Cl)cc1 | -26% | -10% | nt | ? | 51% | -7%
Cc1ccc(S(=O)(=O)c2cc3c(=O)n4cccc(C)c4nc3n(C3CCCCC3)c2=N)cc1 | -9% | -8% | 0% | -15% | 58% | 5%
Cc1ccc(OCCC(=O)OCC(=O)NNC(=O)c2ccccc2)cc1 | 56% | i | nt | 16% | 17% | -8%
CCCOc1ccc(C(=O)Nc2ccc(S(=O)(=O)NC3=NCCCCC3)cc2)cc1 | 5.9µM* | 8.9µM* | nt | ? | 10µM* | ?
CC(NCc1ccccc1O)C12CC3CC(CC(C3)C1)C2 (stereo not given) | 0.066µM* | nt | -8% | -5% | 0.1µM* | nt
COCCNC(=O)c1csc(Nc2cccc3ccccc23)n1 | ? | nt | -23% | -13% | ? | nt
Cc1cc(-n2c(C)nc3ccccc3c2=O)ccc1NC(=O)C(F)(F)F | nt | i | nt | nt | nt | -6%
COc1ccccc1/C=C1\SC(=O)N(CCC(=O)N2CCCCC2CCO)C1=O (stereo not given) | ? | nt | 6% | -28% | 9.3µM* | nt
CNC(=O)CCc1[nH]c2ccccc2c1Sc1ccccc1 | ? | -2% | -12% | 17% | 5.2µM* | -17%
O=C(CSc1nnnn1C1CCCC1)c1ccc2c(c1)OCCO2 | 130% | -13% | -16% | 0% | ? | -4%

Bioassay records as filed in PubChem BioAssay.
